Sampled rows, rich in hits. Any-hit rate of the full collection: about 16%.
TDP1 cell noCPT – qHTS for Inhibitors of human tyrosyl-DNA phosphodiesterase 1 (TDP1): qHTS in cells in absence of CPT. DT40 Tdp1-/- hTDP1 cells, no CPT, ATP luminescence, 48 h. Potency, µM (highest dose often 46.2 µM), usual class: inhibitors. 15% of 420,000 active. AID 686978, 2013; note: nearly all actives have a fitted effect of over 55% in size
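No-CPT arm: Tdp1-/-;hTDP1 DT40 cells (400/well) plus compounds, incubated ≥48 hr at 37 °C. Readout CellTiter-Glo luminescence.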
uPA surface inh – qHTS for Inhibitors of Cell Surface uPA Generation; cell surface uPA generation assay, qHTS; Potency, µM (doses to about 38.3 µM), most hits filed as inhibitors; 0.31% of 330,000 active; active = well fitted inhibition curve with a large enough effect; inconclusive = small, poorly fitted or top-dose-only effect; inactive = no such curve, though single readings can be large or run the other way; tested in mouse RAW 264.7 cells; note: nearly all actives have a fitted effect of over 55% in size
TDP1 block – qHTS Assay for Inhibitors of Tyrosyl-DNA Phosphodiesterase (TDP1); Tyrosyl-DNA phosphodiesterase 1 (Homo sapiens), Q9NUW8; Potency, µM (titrated, usually from 130 µM), most hits filed as inhibitors; recombinant TDP1, AlphaScreen DNA substrate cleavage; 0.28% of 350,000 active; AID 485290, 2010; note: nearly all actives have a fitted effect of over 40% in size
Target sequence (Q9NUW8 whole entry, looked up): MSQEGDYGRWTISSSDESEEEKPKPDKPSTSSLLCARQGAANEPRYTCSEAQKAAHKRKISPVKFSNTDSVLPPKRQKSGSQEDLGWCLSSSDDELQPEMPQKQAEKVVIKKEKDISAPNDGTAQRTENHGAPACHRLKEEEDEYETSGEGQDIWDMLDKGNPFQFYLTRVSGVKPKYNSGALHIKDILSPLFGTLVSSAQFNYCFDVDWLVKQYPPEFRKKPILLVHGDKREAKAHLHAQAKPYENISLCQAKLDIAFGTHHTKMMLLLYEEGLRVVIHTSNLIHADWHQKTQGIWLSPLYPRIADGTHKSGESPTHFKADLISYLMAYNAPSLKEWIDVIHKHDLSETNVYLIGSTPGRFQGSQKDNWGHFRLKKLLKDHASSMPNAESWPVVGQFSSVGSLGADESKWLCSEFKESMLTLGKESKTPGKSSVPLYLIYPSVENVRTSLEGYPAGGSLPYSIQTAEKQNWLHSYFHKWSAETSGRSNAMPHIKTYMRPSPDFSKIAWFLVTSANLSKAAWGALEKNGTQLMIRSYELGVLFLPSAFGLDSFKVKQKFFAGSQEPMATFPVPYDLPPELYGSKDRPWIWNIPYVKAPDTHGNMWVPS
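Recombinant human Tdp1 (E. coli-expressed, 1 nM final) preincubated with compounds 15 min at room temperature, then 5'-biotin/3'-phosphotyrosine-FITC DNA substrate (15 nM final) added for 5 min. AlphaScreen beads (10 ug/ml final) added 10 min; cleavage lowers signal.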
TDP1 cell CPT – qHTS for Inhibitors of human tyrosyl-DNA phosphodiesterase 1 (TDP1): qHTS in cells in presence of CPT; chicken DT40 Tdp1-/-;hTDP1 cells + 20 nM CPT, ATP luminescence, 48 h; Potency, µM (titrated, usually from 46.2 µM), hits mostly inhibitors; AID 686979, 2013; 12% of 420,000 active; note: nearly all actives have a fitted effect of over 55% in size
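Cell growth measured by CellTiter-Glo luminescence after a minimum 48 h, 37 C compound exposure with 20 nM CPT in Tdp1-knockout DT40 cells stably expressing hTDP1, seeded 400/well; qHTS titration format.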
miR-21 reporter – qHTS Assay for Modulators of miRNAs and/orActivators of miR-21; HeLa miR-21 FLuc reporter, luciferase, 48 h; Potency, µM (top dose mostly 38.3 µM), hits mostly activators; 340,000 tested, under 10 active; AID 2288, 2010;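 note: miR-21 action dims this reporter so a rising signal means less miR-21 action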
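Compounds were titrated across several concentrations (up to approximately 40 uM) and incubated 48 hours with HeLa miR-21-FLuc reporter cells (miR-21 target sequence downstream of FLuc, endogenous miR-21). Readout was firefly luciferase luminescence after lytic detection reagent.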
Large screens that a line does not name were inactive. Unless noted, calls come from the whole dose curve; as a rule, active = well fitted curve in the direction sought with a large enough effect; inconclusive = small, poorly fitted or top-dose-only effect, or another doubt; inactive = no such curve, though single readings can be large; an effect the other way counts as inactive or inconclusive.

CN1CCC2(CC1)N=C(c1ccc(F)cc1)C(=S)N2C(=O)c1ccc(C(C)(C)C)cc1	TDP1 cell noCPT 5.8µM, TDP1 cell CPT 7.31µM
CC(=O)Nc1ccc(S(=O)(=O)NNC(=O)c2cccc(Cl)c2)cc1	none
CC(C)n1nnnc1C1c2ccccc2C(=O)N1Cc1ccccc1 (centres undefined)	none (no result: uPA surface inh, TDP1 block, miR-21 reporter)
CCOc1ccc(NC(=O)COC(=O)C23CC4CC(CC(C4)C2)C3)c([N+](=O)[O-])c1	TDP1 cell noCPT inconclusive, TDP1 cell CPT 18µM
CCCN1CNc2c(c(=O)[nH]c(=S)n2CCc2ccc(OCC)c(OCC)c2)C1	TDP1 cell noCPT inconclusive (no result: uPA surface inh, miR-21 reporter)
Cc1ccc(-c2nc3ccccc3s2)cc1NC(=S)NC(=O)/C=C/c1ccco1	TDP1 cell noCPT 13µM, TDP1 cell CPT inconclusive
CCOc1ccc2nc(N3CCCC(C(=O)NCCCN4CC(C)CC(C)C4)C3)sc2c1 (centres undefined)	TDP1 cell noCPT 18.4µM, TDP1 cell CPT 18.4µM
C(=N\NC1=Nc2cccc3cccc1c23)/c1ccccn1	TDP1 cell noCPT 9.2µM, uPA surface inh inconclusive, TDP1 cell CPT 8.2µM
CCOc1cc2[nH]c(=O)n(CCCN3CCCC3=O)c(=O)c2cc1OCC	none
COc1ccccc1NC(=S)N=Nc1c(O)[nH]c2ccc(Br)cc12	TDP1 cell noCPT 1.5µM, uPA surface inh inconclusive, TDP1 cell CPT 2.6µM
CCOc1ccc2c(c1)NC(c1ccc(OCC)c(OCC)c1)=NC(c1ccc(F)cc1)=N2	TDP1 cell noCPT inconclusive, TDP1 cell CPT inconclusive (no result: uPA surface inh)
COCCn1c(C)cc(C2=NNC(=Nc3ccccc3)SC2)c1C	TDP1 cell noCPT 16µM, TDP1 cell CPT 22µM
CCCCCCNc1c(C(=O)OCC)c(=O)[nH]c2ccccc12	TDP1 cell noCPT inconclusive, TDP1 cell CPT 16µM
COc1ccc(N2CCc3c(C)nc4c(OC)cc(OC)cc4c32)cc1	TDP1 cell noCPT 15µM, TDP1 cell CPT 23µM
CC(OC(=O)c1ccc(NC(=O)CC#N)cc1)C(=O)NC(c1ccccc1)c1ccccc1 (centres undefined)	none (no result: miR-21 reporter)
COc1cc(C(=O)OCC(=O)N2CCCCCC2)c([N+](=O)[O-])cc1OC	TDP1 cell CPT inconclusive (no result: miR-21 reporter)
CC(CN1CCCC1)OC(=O)COc1ccccc1 (centres undefined)	none
COc1ccc(OCC(=O)Nc2ccc(S(=O)(=O)N(C)c3ccccc3)cc2)cc1	none
COc1cccc(C=NNC(=S)NN=Cc2cccc(OC)c2OC)c1OC	TDP1 cell noCPT 4.11µM, TDP1 cell CPT 4.61µM (no result: TDP1 block, miR-21 reporter)
O=C(CCc1nc2ccccc2c(=O)[nH]1)N1CCN(C/C=C/c2ccccc2)CC1	TDP1 cell noCPT 6.51µM, TDP1 cell CPT 7.31µM
CCN(CC)C(=O)C(=O)c1cn(CC(=O)NCC2CCCO2)c2ccccc12 (centres undefined)	none
O=c1c(S(=O)(=O)c2ccccc2)cn(Cc2cccc(F)c2)c2cc(N3CCCC3)c(F)cc12	TDP1 cell noCPT inconclusive, TDP1 cell CPT inconclusive (no result: uPA surface inh)
O=C(NCCCN1CCOCC1)c1ccc(-n2nc(C(F)(F)F)cc2-c2cccs2)cc1	TDP1 cell noCPT 18µM, TDP1 cell CPT 18µM
CCOc1ccc(NC(=S)NC(=O)/C=C/c2ccc(OC)c(OC)c2)c([N+](=O)[O-])c1	TDP1 cell noCPT inconclusive, TDP1 cell CPT inconclusive
COc1ccc(CC(=O)Nc2nc(-c3cccc([N+](=O)[O-])c3)cs2)cc1	TDP1 cell noCPT inconclusive, TDP1 cell CPT inconclusive
Cn1c(=O)c2c(ncn2CC(=O)N2CCN(c3ccc(F)cc3)CC2)n(C)c1=O	TDP1 cell noCPT inconclusive, TDP1 cell CPT inconclusive
Cn1c(=O)c2c(-c3ccccc3)n3c(c2n(C)c1=O)C(c1cccc([N+](=O)[O-])c1)Nc1ccccc1-3 (centres undefined)	TDP1 cell noCPT inconclusive, TDP1 cell CPT 13µM (no result: uPA surface inh)
COc1ccc(N2CCc3c(C)nc4c(OC)cc(OC)cc4c32)c(OC)c1	TDP1 cell noCPT 5.2µM, TDP1 cell CPT 6.5µM
O=C(NCC1CCCO1)C(c1ccncc1)N(Cc1ccc(F)cc1)C(=O)CN1C(=O)c2ccccc2S1(=O)=O (centres undefined)	TDP1 cell noCPT inconclusive
COc1cc(/C=C/C(=O)OCC(=O)c2ccc(OC(F)F)cc2)ccc1O	TDP1 cell noCPT 15µM, TDP1 cell CPT inconclusive (no result: miR-21 reporter)
CCOc1[nH]n(-c2ccccc2)c(=O)c1C=Nc1ccc(C)cc1	TDP1 cell CPT inconclusive
CCc1ccccc1NC(=O)C(=O)NCC(c1cccnc1)N1CCN(c2ccccc2F)CC1 (centres undefined)	TDP1 cell noCPT 14.6µM, TDP1 cell CPT inconclusive (no result: uPA surface inh)
CCC(C)(C)n1nnnc1C(c1ccc(O)c(OC)c1)N1CCN(c2nc3ccccc3s2)CC1 (centres undefined)	TDP1 cell noCPT 16.4µM, TDP1 cell CPT inconclusive
O=C(NCC(=O)N(c1cccnc1)C(C(=O)NC1CCCC1)c1cccs1)c1ccco1 (centres undefined)	none
Cc1ccc(CNC(=O)C(C(C)C)N2Cc3ccccc3C2=O)cc1 (centres undefined)	TDP1 cell noCPT inconclusive, TDP1 cell CPT inconclusive (no result: uPA surface inh)
O=C(CSc1nnc(COc2cccc3cccnc23)o1)N1CCc2ccccc21	TDP1 cell noCPT 2.3µM, TDP1 cell CPT 2.1µM
CCOc1cc2c(cc1OCC)C(c1ccccc1)N(c1ccc(C(=O)O)cc1)C(=O)C2 (centres undefined)	none
COc1ccc(C(=O)OCC(=O)N(Cc2ccccc2)Cc2ccccc2)c(O)c1	TDP1 cell noCPT 18.4µM, TDP1 cell CPT inconclusive (no result: uPA surface inh, TDP1 block, miR-21 reporter)
O=C(CC1(O)C(=O)N(Cc2ccccc2)c2ccc(Br)cc21)c1ccccc1 (centres undefined)	TDP1 cell noCPT 5.8µM, TDP1 cell CPT 15µM, miR-21 reporter inconclusive (no result: uPA surface inh, TDP1 block)
Cc1ccc(CNC(=O)c2ccc3nc(N4CCCCC4)sc3c2)cc1	none (no result: uPA surface inh)
CC1CC(C)CN(c2nc3c(c(=O)n(C)c(=O)n3C)n2CCSc2nc3ccccc3o2)C1 (centres undefined)	TDP1 cell noCPT 15µM, TDP1 cell CPT 18µM (no result: TDP1 block, miR-21 reporter)
CCCCN(Cc1ccccc1)S(=O)(=O)c1cc2c(cc1Br)CC(C)N2C(C)=O (centres undefined)	TDP1 cell noCPT 18µM, TDP1 cell CPT 18µM (no result: TDP1 block, miR-21 reporter)
CCOc1[nH]n(-c2ccc(Cl)cc2)c(=O)c1C=Nc1ccc(OC)cc1	TDP1 cell noCPT inconclusive, TDP1 cell CPT inconclusive
Cc1ccc(NC(=O)CSc2nn(-c3ccc(Cl)cc3)c(=S)s2)cc1S(=O)(=O)N(C)C	TDP1 cell noCPT inconclusive, TDP1 cell CPT 9.2µM
Cc1cc(C)c2nc(SC3CCOC3=O)cc(C)c2c1 (centres undefined)	none
C=CCCC(=O)Nc1nc(C)c(-c2csc(Nc3cc(OC)ccc3OC)n2)s1	TDP1 cell noCPT 2.6µM, uPA surface inh inconclusive, TDP1 cell CPT 2.6µM
Cc1ccc(N=Nc2c(O)[nH]c(=O)[nH]c2=O)cc1S(=O)(=O)Nc1ccc(Br)cc1	none (no result: miR-21 reporter)

Compound activity from PubChem BioAssay.
